Screens deposited in PubChem BioAssay by National Center for Advancing Translational Sciences (NCATS).
Compounds with a hit are over-represented: about 19% of the library has one in this group of screens.
IL-1B inflam inh: qHTS for Inhibitors of Inflammasome Signaling: IL-1-beta AlphaLISA Primary Screen; 360,000 tested, 4.7% active; THP-1 LPS/ATP IL-1B secretion, AlphaLISA, 16 h; stronger effect = lower value; activity change, % at 57.5 µM; AID 743279, 2014; in the data active = activity change below about -50%; inconclusive = mostly about -30% to -49%
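Secreted IL-1B measured by AlphaLISA bead assay after 16 h compound exposure of THP-1 cells; compounds (final up to 57.5 uM) added 1 h before LPS (250 ng/mL) and ATP (1.25 mM) stimulation; lower signal means less secretion.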
HT1080 IDH1KD tx: qHTS for induction of synthetic lethality in tumor cells producing 2HG: qHTS for the HT-1080-IDH1KD cell line. 360,000 tested, 2% active. HT-1080 IDH1 knockdown viability, ATP luminescence, 48 h. AID 686971, 2013. Potency, µM (highest dose often 46.1 µM), actives largely listed as cytotoxic
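IDH1KD HT-1080 cells, 750/well, RPMI + 5% FBS; compound pinned after 2 h settling; 48 h, 37 °C; CellTiter-Glo luminescence; % activity normalised to DMSO and no-cell wells; curves fitted, classed by r2 and efficacy.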
DT40 TDP1 CPT: qHTS for Inhibitors of human tyrosyl-DNA phosphodiesterase 1 (TDP1): qHTS in cells in presence of CPT. 420,000 tested, 12% active. chicken DT40 Tdp1-/-;hTDP1 cells + 20 nM CPT, ATP luminescence, 48 h. AID 686979, 2013. Potency, µM (doses to about 46.2 µM), actives largely listed as inhibitors; also: nearly all actives have a fitted effect of over 55% in size
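Chicken DT40 Tdp1-/- cells complemented with human TDP1, 400 cells/well, exposed to compounds plus 20 nM camptothecin for at least 48 h at 37 C; viability read as ATP content by CellTiter-Glo luminescence.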
DT40 TDP1 no CPT: qHTS for Inhibitors of human tyrosyl-DNA phosphodiesterase 1 (TDP1): qHTS in cells in absence of CPT; DT40 Tdp1-/- hTDP1 cells, no CPT, ATP luminescence, 48 h; Potency, µM (top dose mostly 46.2 µM), actives largely listed as inhibitors; 420,000 tested, 15% active; AID 686978, 2013; also: nearly all actives have a fitted effect of over 55% in size
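A cellular qHTS used chicken DT40 cells lacking endogenous Tdp1 but carrying stably transfected human TDP1. Compounds were applied without camptothecin, and cell growth kinetics were judged by ATP-dependent luminescence after ≥48 hr.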
HT1080NT lethal: qHTS for induction of synthetic lethality in tumor cells producing 2HG: qHTS for the HT-1080-NT fibrosarcoma cell line | HT-1080-NT fibrosarcoma viability, CellTiter-Glo ATP luminescence, 48 h | Potency, µM (highest dose often 46.1 µM), usual class: cytotoxic | 360,000 tested, 1.6% active;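 also: NT is the 2HG producing partner of a matched IDH1 knockdown line; nearly all actives have a fitted effect of over 55% in size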
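Viability of the 2HG-overproducing fibrosarcoma line after 48 hours of compound exposure at 37 degrees C was determined by luminescence with CellTiter-Glo, and concentration-effect curves were then fitted and categorized.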
Numbers stand for hits; . = inactive; ? = inconclusive; / = not tested or not shown; ! = not confirmed by another sample; [ ] = dose if it differs, or a comment. Unless noted, calls follow the shape of the dose curve; as a rule, active = well fitted curve in the direction sought with a large enough effect; inconclusive = small, poorly fitted or top-dose-only effect, or another doubt; inactive = no such curve, though single readings can be large; an effect the other way counts as inactive or inconclusive.

SMILES | IL-1B inflam inh | HT1080 IDH1KD tx | DT40 TDP1 CPT | DT40 TDP1 no CPT | HT1080NT lethal
CC1CCN(C(=O)C2COc3ccccc3C2)CC1 (centres undefined) | / | / | . | . | /
COc1ccc(-c2cc(C)no2)cc1S(=O)(=O)N1CCN(c2cccc(C)c2)C(C)C1 (centres undefined) | . | ? | 16µM | 23µM | ?
CN(C)CCN1CCN(C2CN(Cc3cn(Cc4ccc(Cl)cc4)nn3)S(=O)(=O)C2)CC1 (centres undefined) | . | . | . | . | .
O=C(Cc1n[nH]c(=O)[nH]c1=O)N/N=C/c1c(O)ccc2ccccc12 | . | . | . | . | .
CN(Cc1ccco1)c1ncnc2ccc(-c3ccc4c(c3)OCO4)cc12 | / | / | 18.4µM | 16.4µM | /
CN1CCN(C(=O)c2cc3cc(F)ccc3[nH]2)CC1 | . | . | ? | . | .
N#Cc1ccccc1NS(=O)(=O)c1cc2c3c(c1)CCC(=O)N3CCC2 | . | . | . | . | .
COc1ccc(OC)c(Nc2ncnc3ccccc23)c1 | . | . | . | . | .
CCOC(=O)[C@H]1[C@H]2COc3cc(OC)ccc3[C@@H]2N2C(=O)N(c3ccc(Cl)cc3)C(=O)[C@@]12C | . | . | 18µM | ? | .
Cc1ccc(Cl)cc1N1CCN(c2nc3ccccc3c3nc(-c4cccnc4)nn23)CC1 | / | / | . | . | /
Cc1ccc(-n2nnc3c(=O)oc4ccccc4c32)cc1 | . | ? | 5.8µM | 21µM | ?
CCc1cnc(Nc2nc(C(N)Cc3ccc(F)cc3)cs2)nc1 (centres undefined) | -62 | 23µM | 12µM | 18µM | ?
CCOc1ccccc1C(=O)Nc1cccc(-c2ccc(N3CCOCC3)nn2)c1 | -62 | . | ? | 16µM | .
CS(=O)(=O)N(CC(=O)N1CCOCC1)c1ccccc1Br | . | . | . | . | .
CCOc1ccccc1NC(=O)c1nn(-c2ccc(C)cc2)c(=O)n(C)c1=O | / | / | . | . | /
O=C(CCn1c(=O)c2cccn2c2cccnc21)NCc1ccc(Cl)cc1 | / | / | . | ? | /
O=C(NCc1ccco1)c1cc2nc(-c3ccc4c(c3)OCO4)cc(C(F)(F)F)n2n1 | . | . | ? | 18µM | .
CCCSc1nsc(NC(=O)C(c2ccccc2)c2ccccc2)n1 | . | ? | 18.4µM | 29.1µM | ?
COc1ccc(CN(C)C(=O)Cc2c[nH]c3ccccc23)cc1 | . | . | . | . | .
COc1ccc(C(=O)Nc2cccc(-c3ccc(N4CCOCC4)nn3)c2)cc1OC | . | . | 18µM | 9.2µM | .
Cc1ccccc1N=C(N)Nc1ccccc1C | . | . | 27µM! | ? | .
Cc1ccc(NC(=S)NCCc2ccccc2)c(C)c1 | . | . | ? | ? | .
COc1ccc(-c2c(C(F)(F)F)nn(C)c2NC(=O)CSCC(=O)O)cc1 | . | . | . | . | .
CCOC(=O)N1CCC(Nc2ncnc3c2cnn3-c2ccc(C)cc2C)CC1 | . | . | 10.3µM | 8.2µM | .
Cc1ccc2c(/C=C/c3ccc(N(C)C)cc3)ccnc2c1 | / | / | 11.2µM | ? | /
SMILES | IL-1B inflam inh | HT1080 IDH1KD tx | DT40 TDP1 CPT | DT40 TDP1 no CPT | HT1080NT lethal
Cc1cc(C(=O)N[C@@H](c2ccccc2)[C@]2(C)C[C@H]2[C@@H](C)C(=O)Nc2ccc3ccccc3c2)no1 | . | . | ? | ? | .
Cc1cccc(N2CCN(C(=O)c3nn(C)c4c3CS(=O)(=O)c3ccccc3-4)CC2)c1C | . | . | 13µM | 16µM | .
CCCNC(=O)c1onc(CSc2ccc(Cl)cc2)c1C(=O)NC(C)C | . | . | ? | . | .
CCn1cc(C(=O)O)c(=O)c2cc(F)c(N/N=C/c3ccccc3[N+](=O)[O-])cc21 | . | . | 4.1µM | 16µM | .
S=c1[nH]nc(-c2ccc(Br)cc2)n1Cc1ccccc1 | . | . | ? | ? | .
CC(=O)N1c2ccc(S(=O)(=O)N3CCCC(C(=O)N4CCCC(C)C4)C3)cc2CC1C (centres undefined) | . | . | 23µM | ? | .
COC(=O)c1ccc2c(c1)C(NC(C)=O)CCc1cc(OC)c(OC)c(OC)c1-2 (centres undefined) | -72.6 | ? | 0.0184µM | 0.0206µM | 0.0065µM
NCCNc1cc(N2CCCC2)ccc1[N+](=O)[O-] | . | . | 23µM | ? | .
CC(=O)Nc1ccc(S(=O)(=O)N(Cc2ccccc2)C(C)C)cc1 | . | . | 16µM | 21µM | .
N#Cc1c[nH]n2c(NC3CCCC3)c(-c3ccc(Cl)cc3)nc12 | / | / | ? | 16.4µM | /
CC(C)(C)c1ccc(C2C(C(=O)c3ccco3)=C(O)C(=O)N2CC2CCCO2)cc1 (centres undefined) | . | . | ? | 18µM | .
CC(=O)c1cc(-c2ccccc2)n(CC(=O)N2CCC(C)CC2)c1C | . | . | ? | 29µM | .
CCOc1cc(C(=O)N2CCC(CC3CC(c4ccccc4)=NO3)(C(=O)NCc3ccc(OC)cc3)CC2)cc(OCC)c1OCC (centres undefined) | ? | . | ? | 16µM | .
